Active and inactive are the calls of the source. Rule for the calls: active = hit-call score of the fitted dose curve at least 0.9, where 1 is the maximum; inactive = score below 0.9.

Five molecules from PubChem BioAssay (EPA / NIEHS) can be followed below.

What all share (details): mRNA level, 48 h; actives raise or lower the signal
Read-out in test [1]: Peroxisomal acyl-coenzyme A oxidase 1 (ACOX1) gene, ACOX1 (gene 51)
The experiment in a line: LTEA_HepaRG_ACOX1: Life Technologies and Expression Analysis (LTEA) Assay for Peroxisomal acyl-coenzyme A oxidase 1 (ACOX1) gene using HepaRG (AID 2283467). An outline of the steps:
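Measured by qRT-PCR against three housekeeping genes: ACOX1 transcript change in human HepaRG cells after 48 h dosing. Concentrations ran up to 100 uM in half-log steps. Curves were fitted bidirectionally relative to 0.5% DMSO.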

Read-out in test [2]: Alkaline Phosphatase, Placental (ALPP) gene, ALPP (gene 250)
In words: LTEA_HepaRG_ALPP: Life Technologies and Expression Analysis (LTEA) Assay for Alkaline Phosphatase, Placental (ALPP) gene using HepaRG (AID 2283468).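 For AC50: differentiated human HepaRG liver cells in serum-free induction medium.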 An outline of the steps:
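ALPP transcript level, measured by qRT-PCR and normalized to three housekeeping genes (ACTB, GAPDH, POLR2A), after 48 h dosing of differentiated HepaRG in serum-free induction medium. Top concentration 100 uM with half-log dilutions (8 points, 0.5% DMSO, duplicates); bidirectional fitting relative to DMSO.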

Read-out in test [3]: Bcl-2 (BAD) gene, BAD (gene 572)
The experiment in a line: LTEA_HepaRG_BAD: Life Technologies and Expression Analysis (LTEA) Assay for Bcl-2 (BAD) gene using HepaRG (AID 2283469). An outline of the steps: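 BAD transcript change, measured by qRT-PCR against three housekeeping genes and fitted in both directions relative to 0.5% DMSO, after 48 h chemical treatment of human HepaRG liver cells at concentrations up to 100 uM.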

Read-out in test [4]: adenosine kinase (ADK) gene, ADK (gene 132)
In words: LTEA_HepaRG_ADK: Life Technologies and Expression Analysis (LTEA) Assay for adenosine kinase (ADK) gene using HepaRG (AID 2283471). The method in brief:
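Following 48 h exposure of HepaRG cells in 0.5% DMSO (top concentration 100 uM, duplicate wells), ADK mRNA induction or suppression was measured by qRT-PCR, normalised to ACTB/GAPDH/POLR2A, and fitted bidirectionally relative to vehicle.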

Read-out in test [5]: Alpha-fetoprotein (AFP) gene, AFP (gene 174)
In words: LTEA_HepaRG_AFP: Life Technologies and Expression Analysis (LTEA) Assay for Alpha-fetoprotein (AFP) gene using HepaRG (AID 2283472). The method in brief:
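After a 48 h plating period, cells are moved to serum-free induction medium and dosed in duplicate (100 uM maximum, half-log dilutions, 0.5% DMSO) for another 48 h. Total RNA goes to TaqMan qRT-PCR; AFP signal is housekeeping-normalized.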

Read-out in test [6]: BCL2L11 (gene 10018)
The experiment in a line: LTEA_HepaRG_BCL2L11: Life Technologies and Expression Analysis (LTEA) Assay for Bcl-2 (BCL2L11) gene using HepaRG (AID 2283473). An outline of the steps: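 BCL2L11 transcript levels are measured by Fluidigm qRT-PCR, normalized to three housekeeping genes. HepaRG cultures were plated 48 h, then treated 48 h with test chemical (top 100 uM, half-log, 0.5% DMSO vehicle); curves were fitted bidirectionally against DMSO.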

Read-out in test [7]: Apolipoprotein A-V (APOA5) gene, APOA5 (gene 116519)
The experiment in a line: LTEA_HepaRG_APOA5: Life Technologies and Expression Analysis (LTEA) Assay for Apolipoprotein A-V (APOA5) gene using HepaRG (AID 2283474). An outline of the steps: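 APOA5 transcript levels were quantified by qRT-PCR, normalized to three housekeeping genes, after 48 h chemical treatment of HepaRG cells (8 points, 100 uM maximum, half-log steps, 0.5% DMSO). Curves fitted in both directions against vehicle.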

Read-out in test [8]: Apoptosis regulator Bcl-2 (Homo sapiens) (UniProt P10415)
In words: LTEA_HepaRG_BCL2: Life Technologies and Expression Analysis (LTEA) Assay for Bcl-2 gene using HepaRG (AID 2283475).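 Note: BCL2 transcript by TaqMan qRT-PCR normalised to ACTB GAPDH and POLR2A.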 The method in brief: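 Expression change of BCL2 mRNA in HepaRG after 48 h dosing, quantified by TaqMan qRT-PCR against three endogenous controls. Concentration-response used eight points up to 100 uM, vehicle 0.5% DMSO.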

Read-out in test [9]: Bcl-2 (BID) gene, BID (gene 637)
In words: LTEA_HepaRG_BID: Life Technologies and Expression Analysis (LTEA) Assay for Bcl-2 (BID) gene using HepaRG (AID 2283476). An outline of the steps: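 Gain or loss of BID expression is fitted relative to 0.5% DMSO vehicle. Human HepaRG liver cells received a 48 h chemical exposure over an eight-point concentration range.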

Read-out in test [10]: Caspase-3 (Homo sapiens) (UniProt P42574)
The experiment in a line: LTEA_HepaRG_CASP3: Life Technologies and Expression Analysis (LTEA) Assay for cysteine-aspartic acid protease (CASP3) using HepaRG (AID 2283477). The method in brief: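 Expression of CASP3 was quantified by TaqMan qRT-PCR against three housekeeping genes (ACTB, GAPDH, POLR2A), bidirectionally versus 0.5% DMSO. HepaRG cultures received compounds in duplicate, top 100 uM with half-log steps, for 48 h in serum-free induction medium.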

Read-out in test [11]: Cytochrome P450 (CYP24A1), CYP24A1 (gene 1591)
In words: LTEA_HepaRG_CYP24A1: Life Technologies and Expression Analysis (LTEA) Assay for Cytochrome P450 (CYP24A1) using HepaRG (AID 2283478). The method in brief: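 mRNA of CYP24A1 quantified by TaqMan qRT-PCR (ACTB/GAPDH/POLR2A normalization) after 48 h chemical exposure of HepaRG cells, top concentration 100 uM, half-log steps, 0.5% DMSO vehicle, duplicates. Curves fitted bidirectionally against DMSO baseline.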

Read-out in test [12]: Cytochrome P450 (CYP1A2), CYP1A2 (gene 1544)
In words: LTEA_HepaRG_CYP1A2: Life Technologies and Expression Analysis (LTEA) Assay for Cytochrome P450 (CYP1A2) using HepaRG (AID 2283479). The method in brief: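 CYP1A2 transcript measured by TaqMan qRT-PCR against three housekeeping genes after 48-hour chemical exposure of HepaRG cells. Eight-point half-log series topping at 100 uM in 0.5% DMSO, duplicates; gain or loss fitted relative to vehicle.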

Read-out in test [13]: cysteine-aspartic acid protease (CASP8), CASP8 (gene 841)
In words: LTEA_HepaRG_CASP8: Life Technologies and Expression Analysis (LTEA) Assay for cysteine-aspartic acid protease (CASP8) using HepaRG (AID 2283480). An outline of the steps: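 HepaRG, 48 h exposure, duplicate wells; 8 conc, half-log from 100 uM, 0.5% DMSO. Serum-free induction medium. CASP8 mRNA by TaqMan qRT-PCR, norm. ACTB/GAPDH/POLR2A; gain/loss fitted vs DMSO.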

Read-out in test [14]: Cytochrome P450 (CYP2B6), CYP2B6 (gene 1555)
The experiment in a line: LTEA_HepaRG_CYP2B6: Life Technologies and Expression Analysis (LTEA) Assay for Cytochrome P450 (CYP2B6) using HepaRG (AID 2283481). The method in brief: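 CYP2B6 transcript level quantified by qRT-PCR against three housekeeping genes, fitted bidirectionally relative to DMSO. HepaRG cultures received chemicals for 48 h, 8-point half-log series from 100 uM in 0.5% DMSO, duplicate wells, serum-free induction medium.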

Read-out in test [15]: Cytochrome P450 2C19 (Homo sapiens) (UniProt P33261)
In words: LTEA_HepaRG_CYP2C19: Life Technologies and Expression Analysis (LTEA) Assay for CYP2C19 using HepaRG (AID 2283482). The method in brief:
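CYP2C19 transcript levels by qRT-PCR, normalized to three housekeeping genes, in HepaRG cells after 48 h chemical exposure. Eight-point half-log series topping at 100 uM, 0.5% DMSO vehicle. Increases and decreases both fitted against DMSO.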

Read-out in test [16]: CYP2C8 (gene 1558)
In words: LTEA_HepaRG_CYP2C8: Life Technologies and Expression Analysis (LTEA) Assay for CYP2C8 using HepaRG (AID 2283483). An outline of the steps:
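CYP2C8 mRNA induction or loss, by qRT-PCR normalized to ACTB/GAPDH/POLR2A, is read in HepaRG cells after 48 h treatment. Concentrations run from 100 uM down in half-log dilutions, with 0.5% DMSO as vehicle and baseline.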

Read-out in test [17]: CYP2C9 (gene 1559)
The experiment in a line: LTEA_HepaRG_CYP2C9: Life Technologies and Expression Analysis (LTEA) Assay for CYP2C9 using HepaRG (AID 2283484). The method in brief: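 Cells plated 48 h, switched to serum-free induction medium, then treated in duplicate for 48 h at eight concentrations (max 100 uM, 0.5% DMSO). RNA then analysed by qRT-PCR for CYP2C9; curves fitted in both directions relative to DMSO.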

Read-out in test [18]: CYP2E1 (gene 1571)
In words: LTEA_HepaRG_CYP2E1: Life Technologies and Expression Analysis (LTEA) Assay for CYP2E1 using HepaRG (AID 2283485). An outline of the steps: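 Differentiated HepaRG cells were treated in duplicate for 48 h with chemicals in 0.5% DMSO, from 100 uM downward in half-log dilutions. RNA was then analysed by qRT-PCR for CYP2E1 induction or loss.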

Read-out in test [19]: CYP4A11 (gene 1579)
In words: LTEA_HepaRG_CYP4A11: Life Technologies and Expression Analysis (LTEA) Assay for CYP4A11 using HepaRG (AID 2283486). An outline of the steps: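 Readout is CYP4A11 transcript level by qRT-PCR, normalized to three housekeeping genes and fitted bidirectionally against 0.5% DMSO. Human HepaRG cells were treated 48 h, in duplicate, with an 8-point half-log series topping at 100 uM.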

Read-out in test [20]: Bcl-2 (BAX) gene, BAX (gene 581)
In words: LTEA_HepaRG_BAX: Life Technologies and Expression Analysis (LTEA) Assay for Bcl-2 (BAX) gene using HepaRG (AID 2283470). An outline of the steps:
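Concentration-response endpoint fitted in both directions relative to 0.5% DMSO vehicle. Human HepaRG cultures receive test chemicals for 48 h at up to 100 uM; BAX mRNA is quantified by qRT-PCR against housekeeping genes.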

Sequence of Apoptosis regulator Bcl-2 (Homo sapiens) (P10415 whole entry, looked up): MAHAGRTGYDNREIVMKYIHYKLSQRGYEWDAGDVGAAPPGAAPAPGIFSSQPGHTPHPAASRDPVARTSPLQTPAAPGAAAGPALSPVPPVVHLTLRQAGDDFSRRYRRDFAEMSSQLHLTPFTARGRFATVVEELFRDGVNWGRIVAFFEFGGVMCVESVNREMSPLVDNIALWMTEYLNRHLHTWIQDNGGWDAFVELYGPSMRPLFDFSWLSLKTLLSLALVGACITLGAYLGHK
Sequence of Cytochrome P450 2C19 (Homo sapiens) (P33261 whole entry, looked up): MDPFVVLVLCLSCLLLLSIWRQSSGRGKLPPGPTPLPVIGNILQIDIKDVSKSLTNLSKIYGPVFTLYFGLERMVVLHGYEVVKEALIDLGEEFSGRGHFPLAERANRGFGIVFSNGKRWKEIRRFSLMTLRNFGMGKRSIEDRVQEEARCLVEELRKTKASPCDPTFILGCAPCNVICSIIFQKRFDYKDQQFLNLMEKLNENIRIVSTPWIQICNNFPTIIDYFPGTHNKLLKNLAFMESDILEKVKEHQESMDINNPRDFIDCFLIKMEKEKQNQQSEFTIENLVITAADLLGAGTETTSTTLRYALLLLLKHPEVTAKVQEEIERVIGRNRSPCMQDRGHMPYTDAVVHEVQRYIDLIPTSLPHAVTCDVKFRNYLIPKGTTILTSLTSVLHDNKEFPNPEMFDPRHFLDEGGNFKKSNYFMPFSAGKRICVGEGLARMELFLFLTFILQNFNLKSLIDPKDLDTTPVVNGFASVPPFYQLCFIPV
Sequence of Caspase-3 (Homo sapiens) (P42574 whole entry, looked up): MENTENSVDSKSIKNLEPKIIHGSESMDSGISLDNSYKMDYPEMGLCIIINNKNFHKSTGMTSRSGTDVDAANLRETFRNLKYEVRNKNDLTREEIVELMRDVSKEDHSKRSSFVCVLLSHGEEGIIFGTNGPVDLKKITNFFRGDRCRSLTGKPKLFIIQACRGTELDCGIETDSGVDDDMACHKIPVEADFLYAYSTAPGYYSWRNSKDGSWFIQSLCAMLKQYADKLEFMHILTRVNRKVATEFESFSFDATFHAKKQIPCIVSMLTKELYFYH

For `CCOCCOCCO`, the molecule was called inactive in test [1], in test [2], in test [3], in test [4], in [5] and in test [6]. Besides, the outcome in test [7], in [8], in [9], in test [10], in test [11] and in test [12] was inactive. The outcome in [13], in [14], in test [15], in test [16], in test [17] and in test [18] was inactive. Also, the result in test [19] was inactive.
For the molecule `CC1(C)C(=O)NC(=O)N1CO`, the result in [1], in test [2], in test [3], in test [4], in test [5] and in test [6] was inactive. For the same molecule, the molecule was called inactive in [7], in test [8], in test [9], in test [10], in test [11] and in test [12]. Moreover, the outcome in test [13], in test [14], in test [15], in test [16], in test [17] and in test [18] was inactive. Moreover, the call in test [19] was inactive.
Turning to `O=C1CCCCC1`, the call in test [1], in test [2], in [3], in test [20], in [4] and in [5] was inactive. Also, the molecule was called inactive in [6], in [7], in [8], in [9], in [10] and in [11]. Also, the molecule was classed as inactive in [13], in test [15], in test [17], in test [18] and in [19].
On to `CCCCCCC(CCCCCCCCCCC(=O)OCC(COC(C)=O)OC(C)=O)OC(C)=O` (stereo not drawn), for which the outcome in [1], in test [2], in test [3], in test [20], in test [4] and in test [5] was inactive. Moreover, the result in [6], in test [7], in [8], in test [9], in test [10] and in [11] was inactive. Besides, the molecule was called inactive in test [13], in [14], in [15], in test [16], in [17] and in test [18]. Also, the outcome in test [19] was inactive.
What is called AC50 is the concentration giving half of the maximal activity seen. With `O=C(N[C@@H](c1ccccc1)[C@@H]1CCCCN1)c1cccc(C(F)(F)F)c1Cl`, the AC50 in [1] was 74.2 µM (active); in test [2] it was 10.8 µM (active); in [4], 78.2 µM (active); in test [5], 25.5 µM (active); in test [6], 85.7 µM (active); in test [10], 50 µM (active). Moreover, the half-maximal activity concentration (AC50) was 82.8 µM (active) in test [13]; 32.7 µM (active) in [14]; 78.8 µM (active) in test [15]; 36.1 µM (active) in test [17]; 13.1 µM (active) in test [18]; 24.2 µM (active) in test [19]. In addition, the result in test [3], in test [7], in test [8], in [9], in [11] and in test [12] was inactive. For the same molecule, the outcome in [16] was inactive.
